Assay results reported in PubChem BioAssay AID652134 (The Scripps Research Institute Molecular Screening Center, 2013).
The campaign covered roughly 2,400 compounds. About 2,100 (88%) were called active.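 How the source made its calls: active means inhibition above the average of every tested compound plus 3 SD (cut at about 3.8% in these data); inactive means the rest.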 So high a share suggests a set chosen from earlier hits. Not all results are given here.

What follows are compounds tested against Nuclear receptor subfamily 0 group B member 1 (Homo sapiens) (UniProt P51843) (assay: DAX1 (NR0B1) inhibitors relieving SF-1 repression, confirmation, cell-based, luminescence, HEK293T, full-length DAX-1, SF-1 activated StAR promoter (AID 652134;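 further: 0% = DAX-1 cells with DMSO and 100% = no DAX-1 control cells with DMSO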)). Settings: HEK293T StAR-promoter luciferase reporter, SF-1/DAX-1 repression; at 6.8 µM; stronger effect = higher value.
Sequence of Nuclear receptor subfamily 0 group B member 1 (Homo sapiens) (P51843 whole entry, looked up): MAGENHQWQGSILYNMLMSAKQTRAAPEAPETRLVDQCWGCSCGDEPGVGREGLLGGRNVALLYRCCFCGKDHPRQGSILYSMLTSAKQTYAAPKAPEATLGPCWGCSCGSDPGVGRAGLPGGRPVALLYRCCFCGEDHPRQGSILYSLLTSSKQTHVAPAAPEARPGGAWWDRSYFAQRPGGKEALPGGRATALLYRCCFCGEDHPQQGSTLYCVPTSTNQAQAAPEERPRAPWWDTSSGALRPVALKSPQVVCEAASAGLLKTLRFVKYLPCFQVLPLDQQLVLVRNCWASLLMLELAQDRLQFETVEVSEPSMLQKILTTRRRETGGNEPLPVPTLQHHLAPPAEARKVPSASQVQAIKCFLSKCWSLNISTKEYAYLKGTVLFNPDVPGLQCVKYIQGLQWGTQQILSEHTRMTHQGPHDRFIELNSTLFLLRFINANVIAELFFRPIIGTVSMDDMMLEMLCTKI

inhibition, active:
Cc1sc(NC(=O)c2ccc3ncsc3c2)c(C(N)=O)c1C 14.4%
COc1ccccc1Cc1c(-c2ccc(F)cc2)nc2ccc(C)cn12 4.48%
CCc1ccc2oc(-c3ccc(N)cc3)nc2c1 12.2%
O=C(NCCOc1ccccc1)c1ccccc1F 13.3%
S=C(c1ccc(-c2ccccc2)o1)N1CCCCC1 11%
O=C(NCC1(N2CCCCC2)CCCCC1)c1ccc(NS(=O)(=O)c2ccc(F)cc2)cc1 9.71%
Cc1cc(C(=O)NCCc2ccc(Cl)cc2)c(C)o1 3.8%
Clc1ccc(Nc2nc(-c3cccs3)cs2)nc1 13.8%
O=C(Nc1ccccc1)Nc1nc2ccccc2s1 14.6%
Cc1ccnc(NC(=O)CNC(=O)c2ccccc2)c1 3.68%
Cc1ccc(-n2cc3ccc([N+](=O)[O-])cc3n2)cc1 12.1%
O=C(Nc1ncccc1O)c1ccc(S(=O)(=O)N2CCCC2)cc1 10.3%
CC(C)c1ccc(Nc2nnc(SCC(=O)c3nnc(-c4ccccc4)o3)s2)cc1 7.92%
Fc1ccc2cnc(-c3ccccc3)cc2c1 6.65%
CC1CCCN(c2ccc(C(=O)NCCc3ccccc3)cn2)C1 (stereo unspecified) 7.54%
O=C(c1cnn2ccccc12)N1CCc2ccccc21 9.73%
CC(C)(C)c1csc(NC2=NS(=O)(=O)c3ccccc32)n1 11.5%
O=C(NC(=S)Nc1ccc(Cl)cc1Cl)C1CC1 5.19%
CC1CCN(C(=O)COC(=O)c2cc(=O)[nH]c3ccccc23)CC1 9.14%
CNCC(O)c1ccc(O)c(O)c1 (stereo unspecified) 3.72%
Cc1ccc(C(=O)NNC(=O)c2ccc3c(c2)OCCO3)cc1 3.83%
CC[C@]1(O)CC2CN(CCc3c([nH]c4ccccc34)[C@@](C(=O)OC)(c3cc4c(cc3OC)N(C=O)[C@H]3[C@@](O)(C(=O)OC)[C@H](OC(C)=O)[C@]5(CC)C=CCN6CC[C@]43[C@@H]65)C2)C1 (stereo partly specified) 17.7%
COc1cccc(/C=C/C(=O)Nc2ccc3c(c2)OCCO3)c1 3.84%
NS(=O)(=O)c1ccc2nc(NC(=O)C3=COCCO3)sc2c1 9.88%
COc1cc(/C=N/O)ccc1OCc1ccc([N+](=O)[O-])cc1 11.6%
COc1ccc(-c2cn3ccsc3n2)cc1 12.2%
Cc1ccnc(NC(=O)CCNS(=O)(=O)c2ccc(C)c(C)c2)c1 14%
CCCNC(=O)C1CC(=O)N(c2ccc(OCc3ccccc3)cc2)C1 (stereo unspecified) 14.4%
OC(c1ccccc1)c1nc(-c2cnc3ccccc3c2)cs1 (stereo unspecified) 13%
O=C(Nc1ccc2ccccc2c1[N+](=O)[O-])c1ccccc1 8.86%
CN1CCN(c2ccc(NC(=O)c3ccc4c(c3)OCCO4)cc2Cl)CC1 6.62%
CN1CCN(C(=O)c2ccc(-c3ccc(Br)cc3)o2)CC1 6.02%
Cc1ccc(-c2nc3ccc(Br)cn3c2Cc2ccccc2C(F)(F)F)cc1 5.68%
CCCc1cc(C(=O)Nc2ccc(Cl)cn2)cs1 8.76%
c1ccc2[nH]c(-c3nc4ccccc4[nH]3)nc2c1 11.3%
Cc1ccccc1OCC(=O)Nc1ccc2c(c1)ncn2C 8.73%
O=C(O)c1ccc(N/N=C/c2cn(-c3ccccc3)nc2-c2cccs2)cc1 12.7%
COc1ccc(Nc2ncc(F)c(N3CCOCC3)n2)cc1 11.3%
O=C(CSc1cccc[n+]1[O-])c1ccc(-c2ccccc2)cc1 3.72%
O=C(c1cnn(-c2ccc(Cl)cc2)c1)c1ccccc1O 11.7%
COc1ccc(-c2csc(-c3cccs3)n2)cc1OC 10.7%
NC(=O)CSc1nnc(NC(=O)c2ccc3ccccc3c2)s1 10%
Nc1ccc2nn(-c3ccc(Cl)cc3)nc2c1 15.9%
COc1ccc2nc(SCc3ccccc3)nc(C)c2c1 20.3%
O=[N+]([O-])c1ccc2oc(-c3cccc(O)c3)nc2c1 10.7%
CCOc1ccc(-c2nnc(-c3ccco3)o2)cc1 9.81%
CCOC(=O)c1c(S(=O)(=O)Nc2ccc(CN3CCC(C)CC3)cc2)c(C)n(C)c1C 4.2%
Cc1ccccc1Nc1nc(N)nc(CSc2ccccc2)n1 19.3%
O=C1C(C=NCC2CCCO2)=C(O)c2ccccc21 (stereo unspecified) 7.49%
Cc1csc(SCC(=O)Nc2sccc2C#N)n1 16.1%
COc1ccc(OCc2cc(C(=O)N3CCCC3)no2)c2ccccc12 6.33%
Cn1ccnc1SCC(=O)Nc1ccc2c(c1)OCCO2 10.6%
Cc1nc(NC(=O)c2ccc3c(c2)OCCO3)ccc1Br 12.1%
CCOc1cccc(/C=C/c2ccc3ccccc3n2)c1OC(C)=O 10.4%
O=C(Nc1ccc2c(c1)CCC2)c1ccc(Br)s1 15.1%
CSCCC(NC(=O)c1ccco1)C(=O)Nc1cc(C)ccn1 (stereo unspecified) 12.7%
O=C(c1cc(-c2cccs2)on1)N1CCCCC1 12.9%
Cc1nc2cc(NC(=O)Nc3cccc(F)c3)ccc2n1C 15.5%
COC(=O)Nc1nc2ccc(C(=O)C3CC3)cc2[nH]1 17.1%
O=C(Nc1ccc(NC(=O)c2cccs2)cn1)c1ccco1 12.9%
CC[C@]1(O)C[C@@H]2CN(CCc3c([nH]c4ccccc34)[C@@](C(=O)OC)(c3cc4c(cc3OC)N(C)[C@H]3[C@@](O)(C(=O)OC)[C@H](OC(C)=O)[C@]5(CC)C=CCN6CC[C@]43[C@@H]65)C2)C1 19.4%
O=C(NC(=S)NC1CCCCC1)c1ccc(Cl)cc1 6.95%
O=C(NCCc1c[nH]c2ccccc12)c1cc2ccccc2oc1=O 10.1%
COc1ccccc1-c1cc(C(=O)N2CCCCC2)no1 13.3%
Cc1ccc(-c2nc3ccccc3[nH]2)cc1N 11.7%
CC(C)c1ccc(Nc2ncccc2C#N)cc1 5.79%
O=C(Nc1ccccc1)c1ccc2c(c1)OCCCO2 15.6%
O=C(NCC1CCCO1)c1cc2c(s1)CCCC2 (stereo unspecified) 5.13%
Cc1cccc(NC(=O)/C=C/c2ccc3c(c2)OCO3)n1 13.6%
O=c1c2c(nc3cc(-c4cccc(Cl)c4)[nH]n13)CCCC2 22.3%
COc1cc(C2c3cc4c(cc3C(O)C3COC(=O)C23)OCO4)cc(OC)c1OC (stereo unspecified) 19.5%
O=c1c2c(nc3n1CCCCC3)sc1c(O)cccc12 16.3%
Cc1ccc(S(=O)Cc2ccc(C(=O)N3CCN(C4CCCCC4)CC3)o2)cc1 (stereo unspecified) 5.33%
COc1ccc(-c2csc(Nc3ccccn3)n2)cc1 12.8%
O=C(Nc1ccn(Cc2ccccc2)n1)c1n[nH]c([N+](=O)[O-])c1Cl 10.4%
c1ccc(Cc2c(-c3ccco3)nc3c4ccccc4ccn23)cc1 12.1%
CCc1ccc(NC2Nc3cc(C)nn3S2)cc1 (stereo unspecified) 10.6%
CC(C)c1ccc(C=NNc2ccc([N+](=O)[O-])cn2)cc1 14.9%
CN(C(=O)c1cc2c(=O)n3ccccc3nc2s1)C1CCCCC1 9.28%
Brc1ccc2nc(N3CCCC3)sc2c1 7.35%
Nc1c(C(=O)Nc2ccc3c(c2)OCCO3)nnn1Cc1ccccc1 12.5%
O=C(c1cc(-c2ccccc2O)on1)N1CCCC1 11.2%
COc1ccc2nc(-c3ccccn3)ccc2c1 12.2%
CCOc1ccc(S(=O)(=O)Nc2cccc(C(=O)NCC3(N4CCCCC4)CCCCC3)c2)cc1 8.51%
CCSc1nnc(NC(=O)c2ccc(C)cc2)s1 10%
CCc1ccc(NC(=O)N2CCc3ccccc3C2)cc1 5.01%
O=C(Nc1ccc(Cl)c(Cl)c1)c1ccccc1NC(=O)C1CC=CCC1C(=O)O (stereo unspecified) 7.46%

inhibition, inactive:
CCC(=O)Nc1ccc(-c2ccc(N3CCCCC3)nn2)cc1 3.57%
COc1ccc(CCOC2OC(CO)C(OC(=O)/C=C/c3ccc(O)c(OC)c3)C(O[C@H]3O[C@@H](C)[C@H](O)[C@@H](O)[C@H]3O)C2O)cc1O (stereo partly specified) 2.5%
COc1cc(OC)c(C(=O)NNC(=O)c2ccc(NS(=O)(=O)c3cccs3)cc2)cc1OC 1.04%
C=CCn1c(SCC(=O)Nc2ccc(NC(C)=O)cc2)nc2sc(C)c(C)c2c1=O -0.94%
COc1ccccc1CCC(=O)OCC(=O)N1CCN(S(=O)(=O)c2ccc(C)cc2C)CC1 1.66%
COc1ccc(CCNC(=O)COC(=O)Cc2ccccc2F)cc1 0.17%
CCN(CC(=O)Nc1c(F)cccc1F)C(=O)c1cnc(C)cn1 0.35%
CC(Oc1ccccc1[N+](=O)[O-])C(=O)N/N=C/c1ccoc1 (stereo unspecified) 1.13%
O=C(N/N=C\C1CC=CCC1)c1ccc(Br)o1 (stereo unspecified) 0.48%
CC(C)(O)C#Cc1ccc(CNC[C@H]2O[C@@H](n3cnc4c(=O)[nH]c(N)nc43)[C@H](O)[C@@H]2O)s1 -1.28%
C/C(=N\NC(=O)c1ccccc1F)c1ccccn1 -7.54%
CC1CCN(CCCNC(=O)CN2C(=O)CSc3ccc(S(=O)(=O)N4CCCCC4)cc32)CC1 2.3%
COc1ccc(C(=O)NCC[N+](C)(C)C)cc1 1.64%
CCN(c1ccccc1)S(=O)(=O)c1ccc(OCC(=O)N2CCCC2)cc1 0.88%
